# Wnt bcat act = activators of Wnt/beta-catenin signaling; Wnt/beta-catenin reporter cell assay, activator, plate reader; activation, % at 9.35 µM; hit rate 1.2% among 300,000; in the data active = activation above about 30%, passing the limit was not always enough; inconclusive = no clear call, values can overlap the other calls;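 note: 0% = neutral control wells and 100% = positive control wells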
# FXN GAA850 act = frataxin GAA850 promoter activation. HEK293 lucGAA850 FXN promoter luciferase reporter, 24 h; percent of 10 µM SAHA response. activation, % at 6 µM. hit rate 0.56% among 360,000;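 active = activation above the average of all compounds screened plus 3 SD, cutoff fixed separately per campaign, cut at about 7.5% in these data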;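 note: 0% = DMSO wells and 100% = 10 µM SAHA wells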
# MITF act = increases MITF-driven TRPM1 promoter luciferase signal; hit rate 0.75% among 300,000; SK-MEL-5 TRPM1-promoter luciferase, 24 h; % of positive control, neutral wells = 0; activation, % at 12.5 µM; AID 588334;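 active = mean activation of at least 80% with every replicate also reaching 80%; inconclusive = mean reaches 80% but some replicate falls short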;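 note: 0% = neutral control wells and 100% = parthenolide positive control wells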
# esBAF inh = blocks esBAF chromatin remodeling in mouse ES cells. Bmi1-luciferase knock-in reporter, 24 h; 100% = twice the neutral-well signal. AID 602393. hit rate 2% among 350,000. reporter increase, % at 12.5 µM; in the data active = activation above about 40%; inconclusive = no clear call, values can overlap the other calls;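 note: 0% = median of the plate's neutral control wells and 100% = double that signal; a rise in the Bmi1 reporter signal indicates esBAF inhibition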
# The depositor's hits bear a star; ? = inconclusive; / = not tested or not shown. Sampled rows, rich in hits. Any-hit rate of the full collection: about 2.8%.
SMILES,Wnt bcat act,FXN GAA850 act,MITF act,esBAF inh
C[C@H]1CN([C@@H](C)CO)C(=O)Cc2cc(NS(=O)(=O)c3ccccc3)ccc2O[C@H]1CN(C)Cc1ccncc1,/,/,/,3
O=C([C@H]1[C@H](CO)[C@H]2Cn3c(cccc3=O)[C@H]2N1CCC(F)(F)F)N1CCCCC1,/,/,/,3
CCC(=O)Nc1ccc2c(c1)OC[C@@H](C)N(Cc1nccs1)C[C@@H](C)[C@@H](OC)CN(C)C2=O,/,/,/,1
Cc1cccc(NC(=S)N/N=C/c2c[nH]c3ccccc23)c1,10,-2,-8,88*
O=C(Nc1cccc(O)c1)c1ccc(Br)c(S(=O)(=O)N2CCCCC2)c1,-11,-1,33,66*
O=C(Nc1ccccc1)c1cc2ccc3ccccc3c2s1,66*,2,42,79*
O=C(Nc1ccccc1F)N1CCCCN2[C@H](C1)[C@@H](c1ccc(C3=CCCC3)cc1)[C@@H]2CO,/,/,/,2
Fc1ccc(OCc2nc(-c3cccs3)no2)cc1,12,3,72,?
Cc1[nH]c2ccccc2c1C(=O)C(=O)Nc1ccc2c(c1)OCO2,11,3,69,52*
O=C(NN=C1CCCC1)c1ccc(Cl)cc1,-2,-2,0,0
CCc1ccc(S(=O)(=O)c2n[nH]n3c2nc(=O)c2ccccc23)cc1,-1,-1,-7,1
COc1ccc(Cc2nc3ccc(C(=O)N(C)Cc4nccs4)cc3o2)cc1OC,-2,0,-8,-2
C=CCn1cccc(C(=O)Nc2ccc(C)c(C)c2)c1=O,?,4,72,49*
CO[C@@H]1CN(C)C(=O)c2cc(NS(C)(=O)=O)ccc2OC[C@@H](C)N(S(C)(=O)=O)C[C@@H]1C,/,/,/,-1
Cc1cccc(C#Cc2ccccc2)n1,67*,2,76,11
CC(=O)Nc1ccc(NC(=O)/C(Cl)=C/c2ccccc2)cc1,-1,4,111*,53*
CC(=O)NC[C@@H]1[C@@H](c2ccc(-c3cccnc3)cc2)[C@@H](CO)N1C(=O)C1CCC1,/,/,/,5
O=C(Nc1cccc(O)c1)c1ccc(NC(=O)c2cccs2)cc1,0,2,103*,/
CC(NC(=O)c1noc2c1CCCCC2)c1ccccc1 (centres undefined),0,1,23,45*
O=C(Cn1cnc2c(nnn2-c2cccc(Cl)c2)c1=O)N1CCOCC1,56*,-1,0,-1
CCOC(=O)c1c(-c2ccc(C)cc2)csc1NC(=O)c1cc2ccccc2oc1=O,12,2,2,49*
C[C@H]1CN([C@@H](C)CO)C(=O)c2cc(NC(=O)C3CCCCC3)ccc2O[C@H]1CN(C)Cc1ccccc1,/,/,/,1
O=C(Nc1ccncc1)Nc1cccc(Cl)c1,1,1,23,4
Cc1ccc(NC(=O)c2ccc3c(c2)nnn3C)cc1,39*,4,53,/
COc1ccc([C@H]2CC(=O)C=C(c3cccc(C#N)c3)C2)cc1,-6,1,22,45*
SMILES,Wnt bcat act,FXN GAA850 act,MITF act,esBAF inh
O=C(CN1CCOCC1)NCC[C@H]1CC[C@@H](NC(=O)Nc2ccccc2)[C@H](CO)O1,/,/,/,1
C=CCOC(=O)/C(=C\c1cccc2ccccc12)NC(=O)c1ccccc1,/,2,26,56*
COc1ccc(NC(=O)Nc2ccc3c(c2)C(=O)N([C@H](C)CO)C[C@@H](C)[C@H](CN(C)S(=O)(=O)c2ccccc2)O3)cc1,/,/,/,-5
N#C/C(=C1/CCCCCN1)c1nc2ccccc2s1,/,0,1,57*
O=C(Nc1ccccc1)c1ccc(-c2ccccc2)s1,5,4,85*,/
c1ccc(Cn2c(-c3ccco3)nc3nc4ccccc4nc32)cc1,38*,6,90*,/
C[C@@H]1CN([C@H](C)CO)C(=O)Cc2cc(NS(=O)(=O)c3cccs3)ccc2O[C@H]1CN(C)C(=O)Nc1ccc(F)cc1,/,/,/,-4
C[C@H]1CN([C@@H](C)CO)C(=O)c2cc(NS(=O)(=O)c3ccc(F)cc3)ccc2O[C@@H]1CN(C)S(=O)(=O)c1ccc(F)cc1,/,/,/,2
CN(C(=O)c1cc2c(=O)n3ccccc3nc2n1C)C1CCCCC1,37*,5,69,11
O=C(NCCNC(=O)c1ccc(Br)o1)c1ccc(Br)o1,/,1,-8,-9
O=C(Cc1ccccc1)Nc1nc(-c2cccs2)cs1,0,5,?,65*
COC(=O)c1ccccc1NC(=O)c1c(O)c2c([nH]c1=O)CCCC2,4,2,4,0
O=C(Nc1ccc(F)cc1)c1cc2ccccc2o1,16,5,45,47*
CC(=O)NCCC(=O)Nc1nc(-c2c[nH]c3ccccc23)cs1,0,-2,-7,2
Cc1cc(N=Nc2ccccc2)cc(C)c1NC(=O)C(F)(F)F,43*,6,107*,/
O=C(c1cc(-c2cccc(Cl)c2)on1)N1CCCCCC1,21,6,113*,63*
Cc1ccc(C(=O)Nc2cccc(-c3ccc(N4CCOCC4)nn3)c2)cc1,36*,3,75,52*
COc1ccc(NC(=O)c2cc(=O)c3ccccc3o2)cn1,/,-1,26,2
CC(CCn1cccn1)NC(=O)c1cc(COc2ccc(F)cc2F)on1 (centres undefined),-3,1,3,0
COc1ccc(C2=NNC(c3cccs3)=Nc3ccc(OC)cc32)cc1,/,0,0,64*
O=C(CNc1ccccc1)c1ccc([N+](=O)[O-])cc1,7,3,6,/
CCCN1[C@H](C(=O)OC)[C@@H](CO)[C@@H]2Cn3c(ccc(-c4cncnc4)c3=O)[C@@H]21,/,/,/,-3
Cc1cccc(-c2nnc(-c3ccc4ccccc4c3)o2)c1,-5,5,48,-13
CC(=O)Nc1ccc(NC(=O)c2nc(S(=O)(=O)Cc3ccccc3)ncc2Cl)cc1,-9,6,-88,-45
C[C@H]1CN([C@@H](C)CO)C(=O)c2cc(C#Cc3ccccc3F)cnc2O[C@@H]1CN(C)C(=O)C1CCCCC1,/,/,/,-3
SMILES,Wnt bcat act,FXN GAA850 act,MITF act,esBAF inh
O=C(Nc1cc([N+](=O)[O-])ccc1O)c1cccc(C(=O)Nc2cc([N+](=O)[O-])ccc2O)c1,-1,3,/,-11
C/C(CC(=O)Nc1ccc([N+](=O)[O-])cc1)=N\NC(=O)c1ccccc1O,0,3,/,45*
O=C(Nc1ccccc1F)N1[C@H](CO)[C@@H]2c3ccccc3NC[C@@H]21,/,/,/,63*
Cc1ccc(C(=O)NC2=NCCS2)cc1,50*,/,/,/
C=CCn1c(=O)c(C(=O)Nc2cc(C)ccn2)c(O)c2ccccc21,1,0,8,3
CCNC(=O)C[C@H]1CC[C@H]2[C@@H](COC[C@@H](O)CN2C(=O)Nc2ccc3c(c2)OCO3)O1,/,/,/,53*
COc1ccccc1C(=O)NC(=S)Nc1cccnc1Cl,-6,0,38,-72
Cc1noc(C)c1C(=O)Nc1sc(C)c(-c2ccccc2)c1C#N,/,1,-12,-9
Clc1cccc(/C=N/Nc2ncnc3ccccc23)c1,/,4,/,53*
CCc1c(C)[nH]c(C(=O)OCc2ccccc2)c1C,3,4,29,/
CCC(=O)Nc1ccc(OCc2nc3ccccc3s2)cc1,41*,5,5,/
C#CCN1C(=O)S/C(=C\c2ccc(-c3ccc(Cl)c(C(=O)O)c3)o2)C1=O,31*,7,27,38
O=C1CCN(Cc2ccccc2)C=C1c1ccc2ccccc2c1,44*,3,51,63*
FC(F)(F)c1ccc(-c2csc(-c3ccno3)n2)cc1,23,1,/,50*

# Assay outcomes (PubChem)
